In article PMC12820563, “FoxP3 forms a head-to-head dimer in vivo and stabilizes its multimerization on adjacent microsatellites”:
Over roughly 16,000 sequences, “rpm ratio (pull-down/input)” has its median near 0.94; the highest 2% begin near 1.7. The entries come from a sample that favours the highest values as a whole.

Target: T1, MBP-FoxP1dN (Mus musculus, UniProt P58462 326-579)
T1 sequence: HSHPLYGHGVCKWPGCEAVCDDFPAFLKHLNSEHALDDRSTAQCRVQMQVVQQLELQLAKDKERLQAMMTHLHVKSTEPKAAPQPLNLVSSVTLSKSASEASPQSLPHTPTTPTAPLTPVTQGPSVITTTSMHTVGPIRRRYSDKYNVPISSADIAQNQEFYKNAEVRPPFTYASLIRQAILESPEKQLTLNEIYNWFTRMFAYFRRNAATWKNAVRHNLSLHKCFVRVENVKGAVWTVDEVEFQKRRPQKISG
Experiment: PD-seq (MBP pull-down with sequencing); 20 mM Tris-HCl pH 7.5, 100 mM NaCl, 1.5 mM MgCl2, 0.4 uM protein, 0.1 uM dsDNA library, 30 min, room temperature, amylose pull-down; high values mean tight binding
Conditions: protein: recombinant; tags: His6-MBP; chain copies: 2; dsDNA, one strand shown
Procedure, shortened: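 The N-terminus-lacking fragment of mouse FoxP3 or FoxP1 carried a His6-MBP tag and was expressed in E. coli. At 0.4 µM it was incubated with 0.1 µM Klenow-filled degenerate double-stranded DNA library for 30 min at room temperature in Tris pH 7.5 buffer with NaCl and MgCl2, and complexes were caught on amylose resin, washed three times, released with proteinase K, PCR-barcoded and Illumina-sequenced. Binding is reads-per-million enrichment of pull-down over input with replicates pooled.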

| Sequence | binding signal |
| --- | --- |
| GATGATTGTTCTCCCAGCTGATGAATTTCCAATATCGAGTAAACAAATTTTCCTAATCTTTCTGTTCAAGCGCCATCTAC | 1.02 RPM ratio (pull-down/input) |
| GATGATTGTTCTCCCAGCTGATGAATTCCATTACTCGAGTAAACAAATTTTCCTAATCTTTCTGTTCAAGCGCCATCTAC | 0.874 RPM ratio (pull-down/input) |
| GATGATTGTTCTCCCAGCTGATGAATTTAAGGACTCGAGTAAACAAATTTTCCTAATCTTTCTGTTCAAGCGCCATCTAC | 0.845 RPM ratio (pull-down/input) |
| GATGATTGTTCTCCCAGCTGATGAATTCAGGCGGTCGAGTAAACAAATTTTCCTAATCTTTCTGTTCAAGCGCCATCTAC | 0.783 RPM ratio (pull-down/input) |
| GATGATTGTTCTCCCAGCTGATGAATTTGTATTGTCGAGTAAACAAATTTTCCTAATCTTTCTGTTCAAGCGCCATCTAC | 2.88 RPM ratio (pull-down/input) |
| GATGATTGTTCTCCCAGCTGATGAATTGTCTTCTTCGAGTAAACAAATTTTCCTAATCTTTCTGTTCAAGCGCCATCTAC | 1.05 RPM ratio (pull-down/input) |
| GATGATTGTTCTCCCAGCTGATGAATTTCGCATGTCGAGTAAACAAATTTTCCTAATCTTTCTGTTCAAGCGCCATCTAC | 0.944 RPM ratio (pull-down/input) |
| GATGATTGTTCTCCCAGCTGATGAATTGAAATTATCGAGTAAACAAATTTTCCTAATCTTTCTGTTCAAGCGCCATCTAC | 1.01 RPM ratio (pull-down/input) |
| GATGATTGTTCTCCCAGCTGATGAATTGAATAAGTCGAGTAAACAAATTTTCCTAATCTTTCTGTTCAAGCGCCATCTAC | 0.918 RPM ratio (pull-down/input) |
| GATGATTGTTCTCCCAGCTGATGAATTGTTTTACTCGAGTAAACAAATTTTCCTAATCTTTCTGTTCAAGCGCCATCTAC | 1.42 RPM ratio (pull-down/input) |
| GATGATTGTTCTCCCAGCTGATGAATTTCTGCAATCGAGTAAACAAATTTTCCTAATCTTTCTGTTCAAGCGCCATCTAC | 1.1 RPM ratio (pull-down/input) |
| GATGATTGTTCTCCCAGCTGATGAATTGCAATGTTCGAGTAAACAAATTTTCCTAATCTTTCTGTTCAAGCGCCATCTAC | 1.42 RPM ratio (pull-down/input) |
| GATGATTGTTCTCCCAGCTGATGAATTGGATGCGTCGAGTAAACAAATTTTCCTAATCTTTCTGTTCAAGCGCCATCTAC | 1.29 RPM ratio (pull-down/input) |
| GATGATTGTTCTCCCAGCTGATGAATTGAAAGCCTCGAGTAAACAAATTTTCCTAATCTTTCTGTTCAAGCGCCATCTAC | 0.795 RPM ratio (pull-down/input) |
| GATGATTGTTCTCCCAGCTGATGAATTTGTAACATCGAGTAAACAAATTTTCCTAATCTTTCTGTTCAAGCGCCATCTAC | 1.45 RPM ratio (pull-down/input) |
| GATGATTGTTCTCCCAGCTGATGAATTATTAATGTCGAGTAAACAAATTTTCCTAATCTTTCTGTTCAAGCGCCATCTAC | 1.35 RPM ratio (pull-down/input) |

| Sequence | binding signal |
| --- | --- |
| GATGATTGTTCTCCCAGCTGATGAATTTGTTGACTCGAGTAAACAAATTTTCCTAATCTTTCTGTTCAAGCGCCATCTAC | 2.35 RPM ratio (pull-down/input) |
| GATGATTGTTCTCCCAGCTGATGAATTCTGTGTTTCGAGTAAACAAATTTTCCTAATCTTTCTGTTCAAGCGCCATCTAC | 1.14 RPM ratio (pull-down/input) |
| GATGATTGTTCTCCCAGCTGATGAATTTGCTCCCTCGAGTAAACAAATTTTCCTAATCTTTCTGTTCAAGCGCCATCTAC | 0.995 RPM ratio (pull-down/input) |
| GATGATTGTTCTCCCAGCTGATGAATTTATGATTTCGAGTAAACAAATTTTCCTAATCTTTCTGTTCAAGCGCCATCTAC | 1.37 RPM ratio (pull-down/input) |
| GATGATTGTTCTCCCAGCTGATGAATTGTTTTAGTCGAGTAAACAAATTTTCCTAATCTTTCTGTTCAAGCGCCATCTAC | 1.44 RPM ratio (pull-down/input) |
| GATGATTGTTCTCCCAGCTGATGAATTATTGCTTTCGAGTAAACAAATTTTCCTAATCTTTCTGTTCAAGCGCCATCTAC | 1.74 RPM ratio (pull-down/input) |
| GATGATTGTTCTCCCAGCTGATGAATTGTTGGTATCGAGTAAACAAATTTTCCTAATCTTTCTGTTCAAGCGCCATCTAC | 1.92 RPM ratio (pull-down/input) |
| GATGATTGTTCTCCCAGCTGATGAATTTCGTCTCTCGAGTAAACAAATTTTCCTAATCTTTCTGTTCAAGCGCCATCTAC | 0.896 RPM ratio (pull-down/input) |
| GATGATTGTTCTCCCAGCTGATGAATTAACGAAGTCGAGTAAACAAATTTTCCTAATCTTTCTGTTCAAGCGCCATCTAC | 0.89 RPM ratio (pull-down/input) |
| GATGATTGTTCTCCCAGCTGATGAATTTTCAATATCGAGTAAACAAATTTTCCTAATCTTTCTGTTCAAGCGCCATCTAC | 1.06 RPM ratio (pull-down/input) |
| GATGATTGTTCTCCCAGCTGATGAATTCCGTGTTTCGAGTAAACAAATTTTCCTAATCTTTCTGTTCAAGCGCCATCTAC | 0.891 RPM ratio (pull-down/input) |
| GATGATTGTTCTCCCAGCTGATGAATTTCGGCTGTCGAGTAAACAAATTTTCCTAATCTTTCTGTTCAAGCGCCATCTAC | 0.82 RPM ratio (pull-down/input) |
| GATGATTGTTCTCCCAGCTGATGAATTCGCGGACTCGAGTAAACAAATTTTCCTAATCTTTCTGTTCAAGCGCCATCTAC | 0.757 RPM ratio (pull-down/input) |
| GATGATTGTTCTCCCAGCTGATGAATTCCTAATCTCGAGTAAACAAATTTTCCTAATCTTTCTGTTCAAGCGCCATCTAC | 0.834 RPM ratio (pull-down/input) |
| GATGATTGTTCTCCCAGCTGATGAATTCTTTTGCTCGAGTAAACAAATTTTCCTAATCTTTCTGTTCAAGCGCCATCTAC | 0.898 RPM ratio (pull-down/input) |
